# Compounds without any hit were thinned out: in the full panel of roughly 83,000, 20% have a hit.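 Growth was measured after 48 h exposure to one concentration of compound in 96-well plates. Values under 10 count as active.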 A number with no mark means an inactive call. Calls of active or inactive are those of the source.
# Legend:
# Assay in all cases: NCI-60 one-dose screen, 48 h (100 = growth as untreated, 0 = no growth, -100 = all killed)
# [1] = tested on: HCT-15 colon; conditions: 10 µM unless noted
# [2] = tested on: HT29 colon; conditions: 10 µM unless noted
# [3] = tested on: SNB-75 CNS; conditions: 10 µM unless noted
# [4] = tested on: SNB-19 CNS; conditions: 10 µM unless noted
# [5] = tested on: U251 CNS; conditions: 10 µM unless noted
# [6] = tested on: PC-3 prostate; conditions: 10 µM unless noted
# [7] = tested on: SK-MEL-5 melanoma; conditions: 10 µM unless noted
# [8] = tested on: UACC-62 melanoma; conditions: 10 µM unless noted
# [9] = tested on: LOX IMVI melanoma; conditions: 10 µM unless noted
# [10] = tested on: SK-MEL-28 melanoma; conditions: 10 µM unless noted
# [11] = tested on: SK-MEL-2 melanoma; conditions: 10 µM unless noted
# [12] = tested on: EKVX NSCLC; conditions: 10 µM
# [13] = tested on: SN12C renal; conditions: 10 µM unless noted
# [14] = tested on: UO-31 renal; conditions: 10 µM unless noted
# [15] = tested on: TK-10 renal; conditions: 10 µM unless noted
# [16] = tested on: ACHN renal; conditions: 10 µM unless noted
# [17] = tested on: CAKI-1 renal; conditions: 10 µM unless noted
# [18] = tested on: A498 renal; conditions: 10 µM unless noted
# [19] = tested on: CCRF-CEM leukemia; conditions: 10 µM
# [20] = tested on: MOLT-4 leukemia; conditions: 10 µM unless noted
Compound,growth [1],growth [2],growth [3],growth [4],growth [5],growth [6],growth [7],growth [8],growth [9],growth [10],growth [11],growth [12],growth [13],growth [14],growth [15],growth [16],growth [17],growth [18],growth [19],growth [20]
CC1(C)Oc2cc3oc(=O)ccc3cc2C[C@@H]1OCCOS(=O)(=O)c1ccc(C#N)cc1,92.7%,97.2%,93.4%,96.5%,101%,87.3%,93.6%,87.1%,97.6%,101%,102%,107%,91.5%,83.5%,101%,95.2%,86.3%,79.6%,98.6%,92%
Nc1ccc(S(=O)(=O)Nc2cc(F)cc(F)c2)cc1,105%,102%,92.8%,104%,98.1%,109%,106%,88.3%,91.5%,120%,94.5%,80.4%,105%,85.4%,112%,98.7%,100%,95%,93.4%,72.7%
COc1ccc2c(c1)/C(=C/c1c(-c3cc(OC)c(OC)c(OC)c3)nc3sccn13)C(=O)N2,99.5%,108%,78.3%,97.1%,96.3%,85%,81.8%,92.5%,98.3%,98.8%,98.6%,94.3%,105%,77.8%,102%,100%,67.3%,65.3%,-43.3% (active),-61.2% (active)
COC(=O)c1ccc2[nH]c(O)c(C(=Nc3ccc(N(C)C(=O)CN4CCN(C)CC4)cc3)c3ccc([N+](=O)[O-])cc3)c2c1,73%,38%,54.7%,80.1%,42.6%,35.1%,49.4%,52.7%,46.2%,64.9%,43.2%,88.1%,27.4%,65.6%,72.2%,54.3%,19%,25.9%,21.2%,8.41% (active)
COc1cc2oc(-c3ccc(NC(=O)c4ccccc4)cc3)cc(=O)c2c(OC)c1OC,79.2%,84.3%,81%,75%,90.5%,71.7%,85.7%,85.4%,92.5%,93.3%,92.1%,90.8%,83.7%,88.7%,91.8%,83.5%,96.8%,90.9%,82.2%,92.2%
CC(=O)N1N=C(c2ccc(Cl)cc2)CC1c1cn(-c2ccccc2)nc1-c1ccc([N+](=O)[O-])cc1 (stereo not given),92.6%,93.8%,72.5%,90.1%,96.9%,108%,101%,85.1%,97.8%,110%,129%,98.8%,96.8%,107%,111%,96.8%,83.5%,109%,105%,110%
O=S(=O)(O)c1ccc2c(c1)Sc1cc(S(=O)(=O)O)ccc1O2,113%,106%,93.2%,103%,102%,99.2%,112%,96%,99.7%,106%,107%,90.1%,95.8%,97%,107%,112%,105%,96.6%,107%,115%
COc1cc(OC)c2c(=O)cc(-c3ccccc3)oc2c1,105%,97.1%,91.8%,94.3%,92.2%,81.1%,95.9%,77.7%,97.5%,106%,103%,103%,93%,70.2%,85.9%,103%,86.4%,77.1%,26.9%,80.4%

# — PubChem BioAssay (NCI)
